Experimental data reported in PubChem BioAssay (Tox21).
Inconclusive results are not listed. Calls of active or inactive are those of the source. Unless noted, calls follow the shape of the dose curve; as a rule, active = well fitted curve in the direction sought with a large enough effect in the repeat runs; inconclusive = weak or mixed curves; inactive = no such curve, though single readings can be large; an effect the other way counts as inactive or inconclusive.

Key:
[1] = qHTS assay to identify aromatase inhibitors - cell viability counter screen (AID 743084);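 also: cells stimulated with testosterone during compound exposure; nearly all actives have a fitted effect of over 55% in size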; also: potency is read from the fitted curve at half-maximal effect
[2] = target: Aryl hydrocarbon receptor (Homo sapiens) (UniProt P35869); assay: qHTS assay to identify small molecule that activate the aryl hydrocarbon receptor (AhR) signaling pathway (AID 743085);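 also: HG2L7.5c1 human HepG2 liver cells with stably integrated DRE-driven firefly reporter; series mostly up to about 70 µM; nearly all actives have a fitted effect of over 15% in size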
Procedure, shortened: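 24 h compound exposure, 37C, HepG2-derived HG2L7.5c1 cells with DRE-responsive luciferase. Readouts: fluorescence viability, then luminescence at room temperature after 30 min.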

[3] = qHTS assay to identify small molecule that activate the aryl hydrocarbon receptor (AhR) signaling pathway - cell viability counter screen (AID 743086); also: nearly all actives have a fitted effect of over 45% in size; also: potency is read from the fitted curve at half-maximal effect
Procedure, shortened: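 HepG2-AhR-luc (HG2L7.5c1) cells, 4000/well, treated 24 h at 37 C with compound; viability measured as CellTiter-Fluor fluorescence after 30 min in the same wells as the luciferase read.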

[4] = target: Peroxisome proliferator-activated receptor gamma (Homo sapiens) (UniProt P37231); assay: qHTS assay to identify small molecule agonists of the peroxisome proliferator-activated receptor gamma (PPARg) signaling pathway (AID 743094; active = well fitted activation curve with a large enough effect in the signal ratio in the repeat runs, not every such curve was filed as active; the % refers to the signal ratio)
Procedure, shortened: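 Beta-lactamase FRET fluorescence was the read-out after a 1 h room-temperature substrate step, following 17 h compound treatment at 37C of HEK293H cells expressing a UAS-driven bla reporter responsive to PPARg.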

[5] = target: Peroxisome proliferator-activated receptor gamma (Homo sapiens) (UniProt P37231); assay: qHTS assay to identify small molecule antagonists of the peroxisome proliferator-activated receptor gamma (PPARg) signaling pathway (AID 743191; calls by dose curve; also: series mostly up to about 63 µM; nearly all actives have a fitted effect of over 30% in size)
Procedure, shortened: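 GeneBLAzer PPARg UAS-bla HEK293H cells, 5 h post-plating, exposed to compounds 17 h at 37C. LiveBLAzer B/G FRET substrate added for 1 h at room temperature; beta-lactamase reporter read by fluorescence intensity.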

[6] = qHTS assay for small molecule agonists of the antioxidant response element (ARE) signaling pathway (AID 743202; active = well fitted activation curve with a large enough effect in the signal ratio in the repeat runs, not every such curve was filed as active; the % refers to the signal ratio)
Procedure, shortened: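 ARE-bla HepG2 cells (beta-lactamase reporter under the antioxidant response element), plated 5 hours, then exposed to compounds 16 hours at 37 C. LiveBLAzer B/G FRET substrate added for 2 hours at room temperature; fluorescence intensity read.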

[7] = qHTS assay for small molecule agonists of the antioxidant response element (ARE) signaling pathway - cell viability counter screen (AID 743203; calls by dose curve; also: nearly all actives have a fitted effect of over 55% in size)
Procedure, shortened: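 HepG2 cells carrying ARE-driven beta-lactamase; 2,000 cells/well; 5 hrs plating; compound pinned from DMSO; 16 hrs 37C/5% CO2; CellTiter-Glo added; 30 min RT; luminescence.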

[8] = qHTS assay for small molecule activators of the heat shock response signaling pathway - cell viability counter screen (AID 743209); also: nearly all actives have a fitted effect of over 50% in size
Procedure, shortened: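 Luminescence from CellTiter-Glo, added after the beta-lactamase FRET read, gave the viability signal. Cells were HSE-bla HeLa treated with DMSO-dissolved compounds for 5 h at 37 C following overnight plating.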

[9] = qHTS assay for small molecule activators of the heat shock response signaling pathway (AID 743210; active = well fitted activation curve with a large enough effect in the signal ratio in the repeat runs, with a control signal flat, not every such curve was filed as active; the % refers to the signal ratio; also: series mostly up to about 63 µM)
Procedure, shortened: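 HSE-bla HeLa cells (beta-lactamase reporter under heat shock response elements), plated overnight, then exposed to compounds 5 h at 37 C; LiveBLAzer B/G FRET substrate added, 2.5 h at room temperature, fluorescence intensity read.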

[10] = qHTS assay to identify small molecule agonists of the peroxisome proliferator-activated receptor delta (PPARd) signaling pathway - cell viability counter screen (AID 743211); also: nearly all actives have a fitted effect of over 55% in size
Procedure, shortened: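 Luminescent ATP viability assay (CellTiter-Glo, 30 min RT) in UAS-bla HEK293H cells carrying the PPAR delta reporter construct, 3000 cells/well, after a 17 h compound treatment at 37 C.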

[11] = target: Peroxisome proliferator-activated receptor delta (Homo sapiens) (UniProt Q03181); assay: qHTS assay to identify small molecule agonists of the peroxisome proliferator-activated receptor delta (PPARd) signaling pathway (AID 743212; calls by dose curve)
Procedure, shortened: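 GeneBLAzer UAS-bla HEK293H cells carrying a PPARδ construct were exposed to compounds at 37 °C. Beta-lactamase activity was read by FRET fluorescence after 2 h at room temperature with LiveBLAzer B/G substrate.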

[12] = qHTS assay to identify small molecule antagonists of the peroxisome proliferator-activated receptor delta (PPARd) signaling pathway - cell viability counter screen (AID 743213); also: nearly all actives have a fitted effect of over 50% in size
Procedure, shortened: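 CellTiter-Glo was added to PPARd-bla HEK293H wells following 17 h compound treatment in the presence of 300 nM L165041. Luminescence was recorded after 30 min at room temperature.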

[13] = target: Peroxisome proliferator-activated receptor delta (Homo sapiens) (UniProt Q03181); assay: qHTS assay to identify small molecule antagonists of the peroxisome proliferator-activated receptor delta (PPARd) signaling pathway (AID 743215; active = well fitted inhibition curve with a large enough effect in the signal ratio in the repeat runs, not every such curve was filed as active; the % refers to the signal ratio;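 also: cells stimulated with agonist L165041 at 300 nM final during compound exposure; series mostly up to about 62 µM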)
Procedure, shortened: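 Read-out is beta-lactamase FRET fluorescence, measured 2 h after substrate addition at room temperature. Beforehand, UAS-bla HEK293H cells carrying the PPARd reporter were exposed to compounds with L165041 at 300 nM final for 17 h at 37 C.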

[14] = qHTS assay to identify small molecule agonists of the farnesoid-X-receptor (FXR) signaling pathway - cell viability counter screen (AID 743218); also: nearly all actives have a fitted effect of over 45% in size
Procedure, shortened: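 HEK 293T FXR-bla cells; 5 h pre-incubation, 16 h compound exposure at 37 C; LiveBLAzer substrate 2 h RT, then CellTiter-Glo 30 min RT, luminescence.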

[15] = target: Bile acid receptor (Homo sapiens) (UniProt Q96RI1); assay: qHTS assay to identify small molecule agonists of the farnesoid-X-receptor (FXR) signaling pathway (AID 743220; active = well fitted activation curve with a large enough effect in the signal ratio in the repeat runs, not every such curve was filed as active; the % refers to the signal ratio)
Procedure, shortened: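 Beta-lactamase reporter under UAS control in GeneBLAzer FXR HEK 293T cells (5000/well) measured with LiveBLAzer FRET substrate after 2 h at room temperature. Compound exposure lasted 16 h at 37C.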

[16] = qHTS assay to identify small molecule antagonists of the farnesoid-X-receptor (FXR) signaling pathway - cell viability counter screen (AID 743221; active = well fitted cell-killing curve with a large enough effect in the repeat runs, not every such curve was filed as active; also: nearly all actives have a fitted effect of over 50% in size)
Procedure, shortened: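 In GeneBLAzer FXR-UAS-bla HEK 293T cells stimulated with 50 uM chenodeoxycholic acid (final), compounds acted for 16 h at 37 C. Viability was assessed afterwards by CellTiter-Glo luminescence.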

[17] = target: Vitamin D3 receptor (Homo sapiens) (UniProt P11473); assay: qHTS assay to identify small molecule agonists of the vitamin D receptor (VDR) signaling pathway (AID 743222; calls by dose curve)
Procedure, shortened: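 VDR-bla cells, 2,000/well; 4 h preincubation 37C; cpd (DMSO) 16 h; LiveBLAzer B/G substrate 2 h RT; fluorescence intensity read.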

[18] = target: Vitamin D3 receptor (Homo sapiens) (UniProt P11473); assay: qHTS assay to identify small molecule antagonists of the vitamin D receptor (VDR) signaling pathway (AID 743223; active = well fitted inhibition curve with a large enough effect in the signal ratio in the repeat runs, not every such curve was filed as active; the % refers to the signal ratio)
Procedure, shortened: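 Agonist 1alpha,25-dihydroxyvitamin D3 (3 nM in well) was added with each compound to VDR-bla cells preincubated 4 h. Cells stood 16 h at 37C, then FRET substrate 2 h at room temperature; fluorescence intensity recorded.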

[19] = qHTS assay to identify small molecule antagonists of the peroxisome proliferator-activated receptor gamma (PPARg) signaling pathway - cell viability counter screen (AID 743194); also: nearly all actives have a fitted effect of over 55% in size
Procedure, shortened: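 Cytotoxicity counter screen in PPARg-bla HEK293H cells, same wells as reporter assay. Compounds plus 50 nM rosiglitazone (final) for 17 h at 37 C, then viability read by CellTiter-Glo luminescence.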

[20] = target: Bile acid receptor (Homo sapiens) (UniProt Q96RI1); assay: qHTS assay to identify small molecule antagonists of the farnesoid-X-receptor (FXR) signaling pathway (AID 743217; active = well fitted inhibition curve with a large enough effect in the signal ratio in the repeat runs, not every such curve was filed as active; the % refers to the signal ratio)
Procedure, shortened: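 HEK 293T FXR-UAS-bla, 5000 cells/well; compound + CDCA 50 uM final; 16 h, 37 °C; B/G FRET substrate 2 h RT; fluorescence.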

Measured: Potency

Bile acid receptor (Homo sapiens), sequence (Q96RI1 whole entry, looked up): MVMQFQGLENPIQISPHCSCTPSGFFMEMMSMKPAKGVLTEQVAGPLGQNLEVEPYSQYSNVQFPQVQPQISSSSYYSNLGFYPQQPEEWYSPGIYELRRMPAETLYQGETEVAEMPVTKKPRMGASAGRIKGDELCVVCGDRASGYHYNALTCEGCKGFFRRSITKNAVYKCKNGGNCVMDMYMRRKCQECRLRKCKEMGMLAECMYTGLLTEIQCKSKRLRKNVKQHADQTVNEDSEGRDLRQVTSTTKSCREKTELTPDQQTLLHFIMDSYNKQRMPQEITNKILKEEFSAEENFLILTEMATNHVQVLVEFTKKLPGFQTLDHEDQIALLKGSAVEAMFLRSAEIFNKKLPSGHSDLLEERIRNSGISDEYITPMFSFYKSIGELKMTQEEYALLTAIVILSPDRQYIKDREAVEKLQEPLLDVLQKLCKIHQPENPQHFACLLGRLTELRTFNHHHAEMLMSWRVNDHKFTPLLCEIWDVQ
Peroxisome proliferator-activated receptor gamma (Homo sapiens), sequence (P37231 whole entry, looked up): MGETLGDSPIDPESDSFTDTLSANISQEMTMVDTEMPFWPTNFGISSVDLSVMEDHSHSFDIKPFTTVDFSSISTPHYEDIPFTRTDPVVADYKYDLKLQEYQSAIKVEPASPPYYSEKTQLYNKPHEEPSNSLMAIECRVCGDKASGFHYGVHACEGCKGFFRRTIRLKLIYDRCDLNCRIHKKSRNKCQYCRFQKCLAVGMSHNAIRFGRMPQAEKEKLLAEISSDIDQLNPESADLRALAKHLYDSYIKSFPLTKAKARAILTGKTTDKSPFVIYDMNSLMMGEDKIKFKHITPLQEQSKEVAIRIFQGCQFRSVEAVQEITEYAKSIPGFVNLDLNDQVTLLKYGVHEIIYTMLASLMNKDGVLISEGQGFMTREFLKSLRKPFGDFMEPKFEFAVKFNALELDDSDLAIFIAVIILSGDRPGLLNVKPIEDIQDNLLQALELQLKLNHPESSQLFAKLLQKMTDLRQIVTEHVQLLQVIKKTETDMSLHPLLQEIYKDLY
Aryl hydrocarbon receptor (Homo sapiens), sequence (P35869 whole entry, looked up): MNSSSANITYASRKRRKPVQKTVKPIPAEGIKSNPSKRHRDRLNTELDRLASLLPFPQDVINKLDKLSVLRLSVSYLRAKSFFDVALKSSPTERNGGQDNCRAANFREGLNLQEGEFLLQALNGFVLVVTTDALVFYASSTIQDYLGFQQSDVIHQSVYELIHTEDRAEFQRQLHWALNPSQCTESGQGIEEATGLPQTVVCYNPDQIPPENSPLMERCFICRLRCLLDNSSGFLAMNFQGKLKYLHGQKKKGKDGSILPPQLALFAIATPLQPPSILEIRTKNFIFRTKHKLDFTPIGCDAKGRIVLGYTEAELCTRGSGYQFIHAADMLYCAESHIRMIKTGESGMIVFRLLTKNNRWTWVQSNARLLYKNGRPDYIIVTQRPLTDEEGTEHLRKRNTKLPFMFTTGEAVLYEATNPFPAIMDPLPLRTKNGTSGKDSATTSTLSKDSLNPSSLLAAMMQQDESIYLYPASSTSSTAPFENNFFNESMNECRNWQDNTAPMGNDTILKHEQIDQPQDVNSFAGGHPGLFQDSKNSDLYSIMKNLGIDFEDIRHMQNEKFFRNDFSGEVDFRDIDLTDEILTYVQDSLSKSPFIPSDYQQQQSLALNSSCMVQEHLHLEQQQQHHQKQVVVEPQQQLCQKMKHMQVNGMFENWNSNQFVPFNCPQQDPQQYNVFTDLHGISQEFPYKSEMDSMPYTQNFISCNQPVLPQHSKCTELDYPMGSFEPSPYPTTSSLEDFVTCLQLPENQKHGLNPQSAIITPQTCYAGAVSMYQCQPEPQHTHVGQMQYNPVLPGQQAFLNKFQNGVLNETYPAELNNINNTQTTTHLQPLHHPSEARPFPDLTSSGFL
Peroxisome proliferator-activated receptor delta (Homo sapiens), sequence (Q03181 whole entry, looked up): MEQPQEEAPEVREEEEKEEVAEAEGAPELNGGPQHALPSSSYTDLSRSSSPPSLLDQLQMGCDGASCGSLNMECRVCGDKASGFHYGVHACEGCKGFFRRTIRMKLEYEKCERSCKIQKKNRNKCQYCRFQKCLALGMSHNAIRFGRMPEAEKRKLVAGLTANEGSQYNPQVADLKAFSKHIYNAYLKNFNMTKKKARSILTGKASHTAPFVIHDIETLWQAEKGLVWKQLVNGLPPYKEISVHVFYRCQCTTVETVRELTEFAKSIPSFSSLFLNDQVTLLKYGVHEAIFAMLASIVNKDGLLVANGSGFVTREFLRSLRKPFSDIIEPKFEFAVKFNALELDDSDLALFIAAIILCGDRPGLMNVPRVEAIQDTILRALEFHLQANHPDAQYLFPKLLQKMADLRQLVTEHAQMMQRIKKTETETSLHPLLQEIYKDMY
Vitamin D3 receptor (Homo sapiens), sequence (P11473 whole entry, looked up): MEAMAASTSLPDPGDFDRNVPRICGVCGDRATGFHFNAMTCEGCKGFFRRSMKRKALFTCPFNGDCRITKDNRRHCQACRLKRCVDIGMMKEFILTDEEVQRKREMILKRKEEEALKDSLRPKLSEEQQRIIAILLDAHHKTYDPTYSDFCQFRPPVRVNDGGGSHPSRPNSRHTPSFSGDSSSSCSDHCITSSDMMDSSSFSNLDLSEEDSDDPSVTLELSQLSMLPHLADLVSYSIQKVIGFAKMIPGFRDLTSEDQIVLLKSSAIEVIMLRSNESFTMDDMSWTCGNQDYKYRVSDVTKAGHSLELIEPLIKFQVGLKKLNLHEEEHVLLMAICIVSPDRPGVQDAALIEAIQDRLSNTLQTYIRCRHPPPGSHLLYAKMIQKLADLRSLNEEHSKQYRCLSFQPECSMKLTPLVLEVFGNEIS

CCC(C=O)CC
inactive: [1] | [2] | [3] | [4] | [5] | [6] | [7] | [8] | [9] | [10] | [11] | [12] | [13] | [14] | [15] | [16] | [17] | [18]

O=C1c2ccccc2C(=O)c2cc(S(=O)(=O)O)ccc21
inactive: [1] | [2] | [3] | [4] | [5] | [19] | [6] | [8] | [9] | [10] | [11] | [12] | [13] | [14] | [16] | [17] | [18]

O=S(=O)(O)c1ccc2cc(O)c(S(=O)(=O)O)cc2c1
inactive: [1] | [2] | [3] | [4] | [5] | [19] | [6] | [7] | [8] | [9] | [12] | [13] | [14] | [16] | [17] | [18]

CCCCC(CC)COCCO (configuration not stated)
inactive: [1] | [2] | [3] | [4] | [5] | [19] | [6] | [8] | [9] | [10] | [11] | [12] | [13] | [16] | [17] | [18]

CC(C)N(c1ccccc1)C(C)C
inactive: [1] | [2] | [3] | [4] | [5] | [19] | [6] | [8] | [9] | [11] | [13] | [14] | [16] | [17]

Nc1ccc([N+](=O)[O-])c(N)c1
inactive: [2] | [4] | [5] | [19] | [6] | [8] | [9] | [10] | [12] | [13] | [16] | [17] | [18]
active: [1] 33.5 µM | [3] 33.5 µM

C[Si](C)(C)C
inactive: [1] | [2] | [3] | [4] | [6] | [7] | [8] | [9] | [10] | [11] | [13] | [14] | [16] | [17] | [18]

CC(C)CC(C)CC(C)CC(C)COC(=O)c1ccccc1C(=O)OCC(C)CC(C)CC(C)CC(C)C (configuration not stated)
inactive: [1] | [2] | [3] | [4] | [19] | [6] | [7] | [8] | [9] | [10] | [12] | [13] | [14] | [15] | [16] | [17]

CC(C)NCC(O)COc1ccc(COCCOC(C)C)cc1 (configuration not stated)
inactive: [1] | [2] | [3] | [4] | [5] | [7] | [8] | [9] | [10] | [11] | [12] | [13] | [20] | [15] | [16] | [17]

Cc1cccc2nccnc12
inactive: [1] | [2] | [3] | [4] | [19] | [6] | [8] | [9] | [12] | [13] | [20] | [14] | [15] | [17] | [18]

O=C(O)c1ccc(Cl)cc1Cl
inactive: [1] | [2] | [3] | [4] | [19] | [6] | [7] | [8] | [9] | [10] | [11] | [12] | [13] | [20] | [14] | [15] | [16] | [17] | [18]
